# Source: PubChem BioAssay AID1851 (National Center for Advancing Translational Sciences (NCATS), 2009)
# Several values for one entry are separate records, joined by “and”; a condition that tells them apart may be missing. Equal values may be shown once. Out of some 16,000 compounds screened, about 2,600 (16%) were called active. Inconclusive results (about 20%) are left out. These entries were drawn from the full list. Unmarked numbers belong to inactive results. Calls follow the shape of the dose curve; as a rule, active = well fitted curve in the direction sought with a large enough effect; inconclusive = small, poorly fitted or top-dose-only effect, or effect the other way; inactive = no such curve, though single readings can be large or run the other way.
# Biological target: Cytochrome P450 2D6 (Homo sapiens) (UniProt P10635)
# Assay: Cytochrome panel assay with activity outcomes
# Conditions: recombinant CYP, pro-luciferin dealkylation, luminescence, p450-cyp2d6; series mostly up to 57.1 µM; activity, negative = inhibition: at the top concentration
# % is scaled to controls: 0 for no effect and ±100 for the full control effect.
# Cytochrome P450 2D6 (Homo sapiens), sequence (P10635 whole entry, looked up): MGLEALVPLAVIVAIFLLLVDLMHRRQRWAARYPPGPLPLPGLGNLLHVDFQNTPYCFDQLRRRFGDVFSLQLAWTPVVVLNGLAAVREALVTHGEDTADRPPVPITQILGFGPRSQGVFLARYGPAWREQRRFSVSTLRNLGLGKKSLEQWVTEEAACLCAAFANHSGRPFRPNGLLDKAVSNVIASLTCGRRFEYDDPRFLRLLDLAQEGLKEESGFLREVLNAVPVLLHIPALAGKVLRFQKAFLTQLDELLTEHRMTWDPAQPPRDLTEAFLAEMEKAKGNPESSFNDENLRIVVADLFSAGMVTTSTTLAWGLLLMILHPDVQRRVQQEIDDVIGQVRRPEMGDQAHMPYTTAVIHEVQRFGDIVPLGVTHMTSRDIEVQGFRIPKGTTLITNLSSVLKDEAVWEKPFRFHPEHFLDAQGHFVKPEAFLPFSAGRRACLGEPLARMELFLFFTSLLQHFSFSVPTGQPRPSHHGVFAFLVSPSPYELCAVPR
Structure (SMILES),AC50,"activity, negative = inhibition"
COc1ccc(-c2cc(C(F)(F)F)n3nc(C(=O)N4CCCCC4)cc3n2)cc1,–,-17.1%
C=C(C)[C@H]1CC=C(C)/C(=N/NC(=O)CNc2ccccc2OC)C1,–,-13%
Cc1ccc(S(=O)(=O)N(C)CC(=O)O/N=C(\N)c2ccccn2)cc1,–,-1.23%
COc1ccc(-n2c(=O)c(CCc3ccccc3)nc3cncnc32)cc1,inactive,–
COc1ccc(CCn2c(C)cc(C(=O)CSc3nc(N)cc(=O)[nH]3)c2C)cc1,–,-25.3%
O=C(NCCOC12CC3CC(CC(C3)C1)C2)c1cccc(Br)c1,–,-72.8%
COC(=O)c1cc2c(ccn2-c2ccc(F)cc2)n1CC(C)C,–,13.8%
COc1cc(/C=C2/C(=N)N3C=CSC3=NC2=O)ccc1OCCCOc1ccccc1C,–,7.61%
CC(C)[C@H](Sc1nc(N)nc2nc[nH]c12)C(=O)O,–,2.46% [at 11.4 µM]
O=c1[nH][nH]c(C(F)(F)F)c1C=Nc1ccccc1Cl,–,3.6%
Clc1ccc(-c2nnc(-c3ccccc3)c(N3CCSCC3)n2)cc1,–,-13%
CN(C)Cc1cc(O)c(O)c(CN(C)C)c1,–,1.36% [at 11.4 µM]
Cc1ccc(-c2cc(C(F)F)n3ncc(C(=O)Nc4c(C)nn(Cc5c(Cl)cccc5Cl)c4C)c3n2)cc1,inactive,–
CCOC(OCC)P(=O)(O)CCCNCc1ccc(Cl)c(Cl)c1,–,8.85%
Cc1cc(C)c(S(C)(=O)=O)c(Oc2ccc(C(C)(C)C)cc2)n1,–,-9.68%
CCc1ccc(C(=O)COC(=O)C(Cc2ccccc2)NC(=O)C2CCC(C)CC2)cc1 (stereo unspecified),–,0.801%
Oc1cc(O)c2c(c1)O[C@@H](c1ccc(O)c(O)c1)[C@H](O[C@@]1(c3cc(O)c(O)c(O)c3)Oc3cc(O)cc(O)c3[C@H](O)[C@@H]1O)C2,–,-0.664% [at 11.4 µM]
O=C(CSc1n[nH]c(-c2ccccc2O)n1)N1CCCc2ccccc21,25.1 µM (active),–
CCCC[S@@](=N)(=O)CC[C@@H](N)C(=O)O,–,9.89%
N#CN(CC(N)=O)c1nc(N2CCCCC2)nc(N2CCCCC2)n1,14.1 µM (active),–
COC(=O)[C@@]1(Cc2ccccc2)[C@H]2c3cc(C(=O)N4CCCC4)[nH]c3C[C@H]2CN1C(=O)c1ccccc1,–,-16.7%
CCOc1cc(C)ccc1OCc1nnc(SCC(=O)c2cccc([N+](=O)[O-])c2)n1CC,–,5.77%
O=c1cc(N2CCC(Cc3ccccc3)CC2)[nH]c(=O)n1C1CCCCC1,–,-6.84%
COC(=O)[C@@H]1CC[C@H](C)[C@@H](c2ccc(C)cc2)N1C(=O)c1ccc(/C=N\O[C@@H](C)c2cn([C@H](CO)Cc3ccccc3)nn2)cc1,–,12.4% [at 11.4 µM] and -16.1% [at 11.4 µM]

Structure (SMILES),AC50,"activity, negative = inhibition"
Cc1cc(NC(=O)CCN2C(=O)C3C4CCC(C4)C3C2=O)c(C)cc1Br (stereo unspecified),–,5.69%
O=C(O)[C@@H]1[C@@H](C(=O)Nc2ncccn2)[C@@H]2C=C[C@@H]1O2,–,15.2% [at 11.4 µM]
Cc1nnc(N(C)C(=O)c2ccccn2)s1,–,-0.12%
CCN1CCN(C(=O)CCc2nc3ccccc3c(=O)[nH]2)CC1,–,-4.78%
CC(C)Cn1c(C(C)C)nc([N+](=O)[O-])c1S(=O)(=O)c1ccc(F)cc1,–,18.2%
CC(=O)Nc1sc2c(c1C(N)=O)CCCC2,–,-10.9%
CCOC(=O)C(=CNc1cccc(C)c1C)C(=O)OCC,1.58 µM (active),–
N[C@@H](C(=O)O)c1ccc(O)c(C(=O)O)c1,–,-5.56%
CO[C@@H]1COC(=O)[C@H](C)NC(=O)C/C=C\[C@@H](C)[C@@H](NS(=O)(=O)c2ccc(C)cc2)COC(=O)C/C=C\[C@@H]1C,–,5.57% [at 11.4 µM]
O=[N+]([O-])c1ccc(N2CCN(CCOc3nonc3-c3ccccc3)CC2)c(Cl)c1,0.112 µM (active),–
CCC/C=C(\CCC)C(NC(=O)c1ccc(C(F)(F)F)cc1)c1ccc(C(F)(F)F)cc1 (stereo unspecified),–,0.53%
O=C(CCCNS(=O)(=O)c1cccc2nsnc12)NCCc1ccccc1,14.1 µM (active),–
CC(=O)NC1(c2ccc(F)cc2)CCN(C(=O)Nc2ccc(F)cc2F)CC1,–,-3.83%
O=C(c1csnn1)N1CCC2(CCCN(c3ccc(-c4ccccc4)cc3)C2)CC1,–,-2.24%
COc1ccc(C/C(N)=N/OC(=O)Cc2ccccc2)cc1OC,–,-9.36%
Cc1cnc(CNc2nc(-c3cccnc3)nc3ccccc23)cn1,–,-9.02%
O=C1N=C(N2CCOCC2)S/C1=C\C=C/c1ccccc1,–,-13.9%
Cc1nc(NC(=O)c2ccccc2)sc1-c1csc(Nc2ccc(F)cc2)n1,–,-28.9%
Cc1cc(N)n(-c2ccc3ccccc3c2)n1,–,-17.4%
Cc1cccc(CNc2nc(-c3cccnc3)nc3ccccc23)c1,25.1 µM (active),–
CC(=O)NCCNc1ncnc2ccc(-c3ccc4c(c3)OCO4)cc12,10 µM (active),–
CCN1CCN(CCC(=O)Nc2cccc(OC)c2)CC1,–,-7.68%
COC(=O)CCCC(=O)O,–,8.35% [at 11.4 µM]
Clc1ccc2oc(-c3cccnc3)nc2c1,–,6.45%

Structure (SMILES),AC50,"activity, negative = inhibition"
CN(C)Cc1ccccc1-c1nccc(N(C)C)n1,1 µM (active),–
CN(C)c1nc(-c2cccnc2)nc2ccccc12,15.8 µM (active),–
COc1ccc(CNc2ccnc(-c3cccnc3)n2)c(OC)c1,10 µM (active),–
COc1cccc(-c2ccc3ncnc(NCCc4c[nH]c5ccc(OC)cc45)c3c2)c1,2.51 µM (active),–
O=C(CN1CCN(S(=O)(=O)c2ccc(Cl)cc2)CC1)Nc1ccc2c(c1)OCO2,2.51 µM (active),–
O=[N+]([O-])c1cccnc1N1CCCCC1,–,6.64%
Cn1c(N)nc2c(nc(OCc3ccccc3)n2[C@@H]2O[C@H](CO)[C@@H](O)[C@@H]2O)c1=O,–,9.24% [at 11.4 µM]
O[C@@H](COc1ccc(Cl)cc1Cl)CN1CCCC1,0.316 µM (active),–
CCOC(=O)N/N=C1/C[C@@H](O)[C@@H](O)[C@@H]2[C@@H]3C(=O)N([C@@H](C)c4ccccc4)C(=O)[C@H]3CC[C@@H]12,–,0.427% [at 11.4 µM]
O=C(Nc1cccc(Cl)c1)Nn1cnnc1,–,8.42% [at 11.4 µM]
CC(=O)NN1C(=O)/C(=C\c2ccc(C)cc2)SC1=S,–,4.14%
CC1(C)Oc2ccc(C#N)cc2[C@H](N2CCCC2=O)[C@H]1O,–,3.54%
O=C(NNC(=O)c1ccccc1)C(=O)N1CCCCC1,–,4.89%
Cc1ccc(NC(=O)C2C3CCCC2C3c2ccccc2)cc1C (stereo unspecified),–,12.5%
Cc1cccc(Oc2coc3cc(OC(=O)c4cc5ccccc5oc4=O)ccc3c2=O)c1,–,3.71%
COC(=O)c1[nH]c2ccc(Br)cc2c1NC(=O)CN1CCN(C2CCCCC2)CC1,1 µM (active),–
COCCn1c(=O)c(-c2cccc(C#N)c2)nc2cnc(N3CCN(C)CC3)nc21,–,4.11%
Cc1nc(Sc2ccccc2)c(C#N)cc1-c1ccccc1,–,-7.18%
O=C(CSCc1cccc(Cl)c1)N/N=C/c1ccc(OCC(=O)N2CCCCC2)cc1,17.8 µM (active),–
COc1ccc2[nH]cc(CCNc3ncnc4ccc(-c5ccc6c(c5)OCO6)cc34)c2c1,2.51 µM (active),–
Cc1ccc(-c2ccc(/C=N/NC(=S)Nc3ccccc3)o2)cc1[N+](=O)[O-],–,5.91%
COCCNc1nc(-c2ccccc2C(F)(F)F)nc2ccccc12,–,-2.92%
C1CCC(N=C(NC23CC4CC(CC(C4)C2)C3)N2CCOCC2)CC1,0.631 µM (active),–
Cc1cccc(NC(=O)Cn2cccc2)c1,–,-5.49%

Structure (SMILES),AC50,"activity, negative = inhibition"
CC(C)c1cccc2nc3c(c([Si](C)(C)C(C)(C)C)c12)Cn1c-3cccc1=O,–,-12.2%
COc1cccc(C(=O)N2N=C(c3cccc(OC)c3)CC2(O)C(F)(F)F)c1 (stereo unspecified),–,-20.4%
Cc1cc(NC(=O)c2ccccc2Cl)c(C(C)C)cc1O,–,0.495%
O=C(O)CCCCCn1c(SCC(=O)N2CCCC2)nc2ccsc2c1=O,–,3.57%
O=C1C(Cc2ccccc2)C(c2ccccc2)N1c1ccccc1 (stereo unspecified),–,-24.3%
CCCC(=O)NNC(=O)Nc1ccccc1,–,0.27%
Cc1nn(-c2ccccc2)c(N2CCCCC2)c1/C=N/O,–,-4.1%
O=C1C2C3C=CC(C3)C2C(=O)N1c1ncn[nH]1 (stereo unspecified),–,-1.56%
Cc1ccc(/C=C/C(=O)NC(=S)Nc2ccccc2C(=O)NC2CCCCC2)cc1,–,-17.6%
CCCCNc1nc(-c2ccccc2)c(C(=O)OCC)cc1C#N,–,-13.6%
CCOc1ccc(N(C(C)C(=O)N/N=C(\C)c2cccc(NC(=O)c3ccccc3)c2)S(C)(=O)=O)cc1 (stereo unspecified),inactive,–
O=C(NCC(=O)N(c1ccccc1)C(C(=O)NC1CCCC1)c1cccnc1)c1cccs1 (stereo unspecified),–,-6.98%
Cc1n[nH]c(C)c1N=Nc1cc(Cl)ccc1Cl,–,-10.6%
Cc1cccc(/C(N)=N/OC(=O)CCCN2C(=O)c3ccccc3C2=O)c1,–,-6.05%
COc1ccccc1-c1cncnc1NCc1cccs1,15.8 µM (active),–
CCc1cc(C(=O)NNC(=S)NCC2CCCO2)cs1 (stereo unspecified),–,-2.56%
O=C1CC2(CCCC2)CC(=O)N1CCCCNC[C@H]1COc2ccccc2O1,5.01 µM (active),–
Cc1ncc2c(c1O)COP(=O)(O)OC2,1 µM (active),–
CCOc1ccc(/C=C2\C(=O)c3ccccc3OC2c2ccccc2)cc1 (stereo unspecified),–,-6.42%
Cc1ccc2c(c1)N(CCC(=O)NCc1ccc3c(c1)OCO3)C(=O)CO2,14.1 µM (active),–
Cn1cc(-c2nc3cnc(N4CCOCC4)nc3n(CCC#N)c2=O)c2ccccc21,–,6.34%
CC(C)(C)N(NC(=O)c1ccccc1)C(=O)c1cccc(C(=O)N(NC(=O)c2ccccc2)C(C)(C)C)c1,–,-27.5%
Cc1cc(NC(=O)CSc2nnc(-c3ccccc3)n2Cc2ccco2)no1,–,-9.41%
Cc1ccc(C(=O)C(OC(=O)CNS(=O)(=O)c2ccccc2)c2ccccc2)cc1 (stereo unspecified),inactive,–
